# Bioassay records deposited in PubChem BioAssay by National Center for Advancing Translational Sciences (NCATS).
# This is a sample that favours compounds with a hit; in the whole collection about 3.3% have one here.
# SARS PLP yeast: SARS-CoV PLP inhibition in yeast; 0.19% of 330,000 active; AID 485353; Potency, µM (top dose mostly 32.9 µM), most hits filed as activators; S. cerevisiae expressing SARS-CoV PLpro, growth rescue; calls by dose curve; also: nearly all actives have a fitted effect of over 55% in size
# Sm TGR block: blocks Schistosoma mansoni thioredoxin glutathione reductase; Q962Y6; Potency, µM (series often up to 114 µM), actives largely listed as inhibitors; purified TGR, DTNB reduction, TNB absorbance 405 nm; AID 485364; 3% of 360,000 active; also: nearly all actives have a fitted effect of over 60% in size
#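 TGR 20 nM + NADPH 100 uM (dispensed conc.), cpd preinc 15 min RT; start with NADPH (500 uM addition) then DTNB (15 mM addition). Kinetic TNB absorbance, 405 nm filter. Four-parameter Hill fit across titration.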
# Tb PYK inh: inhibitors of Trypanosoma brucei pyruvate kinase; Potency, µM (doses to about 76.8 µM), hits mostly inhibitors; AID 624173; TbPYK enzyme, Kinase-Glo Plus ATP luminescence, 45 min; 0.12% of 410,000 active; also: nearly all actives have a fitted effect of over 50% in size
#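 Screened from lowest to highest concentration, compounds were pinned into TbPYK/substrate mixtures, and ADP (130 uM final) was added. Plates sat at room temperature for 45 min prior to Kinase-Glo Plus detection by luminescence.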
# LmPK inh: blocks Leishmania mexicana pyruvate kinase activity. Q27686. purified LmPK, Kinase-Glo ATP luminescence, 1 h. Potency, µM (series often up to 57.5 µM), most hits filed as inhibitors. 0.37% of 290,000 active. AID 1721
# Target sequence (Q27686 whole entry, looked up): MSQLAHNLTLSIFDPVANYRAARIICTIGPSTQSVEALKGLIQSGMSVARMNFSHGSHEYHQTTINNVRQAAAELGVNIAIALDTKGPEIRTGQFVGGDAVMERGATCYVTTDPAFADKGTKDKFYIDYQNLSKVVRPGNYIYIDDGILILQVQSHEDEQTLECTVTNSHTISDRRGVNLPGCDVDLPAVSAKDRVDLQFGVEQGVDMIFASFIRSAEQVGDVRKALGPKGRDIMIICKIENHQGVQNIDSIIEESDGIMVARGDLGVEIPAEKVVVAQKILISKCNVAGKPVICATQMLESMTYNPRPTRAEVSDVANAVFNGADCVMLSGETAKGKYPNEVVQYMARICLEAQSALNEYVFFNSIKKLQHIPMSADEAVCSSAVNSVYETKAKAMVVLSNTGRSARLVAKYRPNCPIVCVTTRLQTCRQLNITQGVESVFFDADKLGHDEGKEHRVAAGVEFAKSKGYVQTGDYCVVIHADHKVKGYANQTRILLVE
#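 qHTS format; LmPK 0.1 nM; substrates PEP 0.5 mM and ADP 0.1 mM. One-hour room-temperature incubation, then coupled luciferase luminescence; 0.5 nM enzyme wells mark activation.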
# RE007 growth inh: less growth of the S. pombe RE007 Vpr strain. S. pombe RE007 Vpr strain, BacTiter-Glo ATP luminescence, 24 h. Potency, µM (series often up to 92.2 µM), most hits filed as inhibitors. 0.21% of 360,000 active. AID 651644; active = well fitted falling curve with a large enough effect; inconclusive = small, poorly fitted or top-dose-only effect; inactive = no such curve, though single readings can be large or run the other way; also: nearly all actives have a fitted effect of over 50% in size
#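 Fission yeast strain RE007, carrying one chromosomally integrated HIV-1 vpr copy, was seeded at OD 0.01 in PMG+AL medium with 23 nL pinned compound. After 24 h at 30 °C and 99% humidity, viability was read by BacTiter-Glo luminescence.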
# NS1 inh: influenza NS1 inhibition | 0.4% of 270,000 active | Potency, µM (top dose mostly 46.1 µM) | AID 2326; calls by dose curve; also: actives are rising curves; nearly all actives have a fitted effect of over 50% in size
#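 Growth recovery, yeast-based: influenza A NS1 expressed in S. cerevisiae causes slow growth, and suppressors are detected by OD600. The parent strain without NS1 is used as positive control.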
# A number is an active result; n = inactive; u = inconclusive; x = not tested or not shown; [ ] = another dose, or the depositor's remark. Unless noted, calls follow the shape of the dose curve; as a rule, active = well fitted curve in the direction sought with a large enough effect; inconclusive = small, poorly fitted or top-dose-only effect, or another doubt; inactive = no such curve, though single readings can be large; an effect the other way counts as inactive or inconclusive.
SMILES,SARS PLP yeast,Sm TGR block,Tb PYK inh,LmPK inh,RE007 growth inh,NS1 inh
Cc1ccc2cc(C=C(C#N)C#N)c(Cl)nc2c1,n,2.8µM,n,n,n,n
CC(/C=N/N1CCN(c2ccccc2)CC1)=C\c1ccco1,n,n,u,12.6µM,n,n
Oc1cccc(-c2nc3ccccc3s2)c1,n,n,u,n,u,n
CCOC(=O)c1cnc(SSc2ncc(C(=O)OCC)c(N)n2)nc1N,n,50µM,u,n,n,n
Cc1cccc(N2C(=O)CC(N3CCOCC3)C2=O)c1 (stereo not drawn),n,50.1µM,n,n,n,n
CCOc1ccc2cc(C3CC(c4ccco4)=NN3S(C)(=O)=O)c(=O)[nH]c2c1 (stereo not drawn),n,3.16µM,n,n,n,n
COc1ccc(/C=C/C2=CCN(C)CC2)cc1,n,31.6µM,n,n,n,n
CCn1c(C)c(CS(=O)(=O)c2ccccc2)[nH]c1=O,n,0.0282µM,n,n,n,n
O=C(NC(=S)Nc1ccc(N2CCOCC2)cc1)c1cccc(Cl)c1Cl,n,n,n,n,n,n
COc1cc(OC)c(NC(=O)C(CC(C)C)N2Cc3ccccc3C2=O)cc1Cl (stereo not drawn),x,n,n,x,x,x
CCOC(=O)c1c(-c2ccc(F)cc2)csc1NC(=O)C1CC=CCC1C(=O)O (stereo not drawn),n,x,n,n,n,n
Cc1ccc(-c2nnn3c2nc(NCC(C)c2ccccc2)c2ccccc23)cc1 (stereo not drawn),x,n,n,x,x,x
Cc1ccc2nsnc2c1NC(=O)CCl,n,44.7µM,n,n,n,n
O=C(/C=C/c1cc(Br)ccc1O)c1ccco1,n,14µM,n,n,u,n
O=C(O)CCc1ccc(-c2ccc(F)cc2)n1Cc1ccco1,n,50µM,n,n,n,n
O=C1/C(=C/c2ccc(N3CCOCC3)o2)SC(=Nc2ccccc2)N1CCc1c[nH]c2ccccc12,n,8.9µM,n,n,n,n
CCC1Oc2ccc(C)cc2N(CC(=O)N(Cc2cccnc2)Cc2cccc(F)c2)C1=O (stereo not drawn),n,n,n,n,n,n
Cc1oc(/C=N/NC(=O)CN(c2ccccc2Br)S(C)(=O)=O)cc1Br,n,45µM,n,n,n,n
Cc1ccc(NC(=O)c2sc3nc4n(c(=O)c3c2C)CCCCC4)c(Br)c1,x,n,n,x,x,x
CCOC(=O)c1ccc(N2C(=O)CC(N3CCC(Nc4ccc(F)cc4)CC3)C2=O)cc1 (stereo not drawn),n,56.2µM,n,n,7.94µM,n
COc1ccc(C)cc1NC(=O)NC(C)c1c(-n2cccc2)sc(C)c1C (stereo not drawn),x,n,n,x,x,x
Cc1ccc2nc(Cl)c(C3CC(c4ccco4)=NN3S(C)(=O)=O)cc2c1 (stereo not drawn),n,14.1µM,n,n,n,n
COc1cc2c(c(OC)c1OC)-c1c(cc3c(c1OC)OCO3)CC(C)C(C)(O)C2 (stereo not drawn),x,x,n,x,x,x
CCOC(=O)c1c(C)oc2c(F)c(F)c(F)c(F)c2c1=O,n,31.6µM,n,n,n,n
Oc1c(CN2CCCCC2)cc(COCc2ccccc2)c2cccnc12,n,35.5µM,n,n,u,n
SMILES,SARS PLP yeast,Sm TGR block,Tb PYK inh,LmPK inh,RE007 growth inh,NS1 inh
O=S(=O)(Cc1nnnn1-c1ccc(Br)cc1)c1ccccc1,x,x,n,x,n,x
COc1ccc(NC(=S)Nc2ccccc2OC)c(OC)c1,n,x,n,n,n,n
COc1ccc(C(=O)/C=C/C(=O)N(CC(=O)NC2CCCCC2)Cc2cccs2)c(O)c1,n,1.58µM,u,n,n,n
Fc1ccccc1NC(=S)Nc1cccc2cnccc12,n,40µM,n,n,n,x
O=[N+]([O-])/C(=C\Nc1ccccc1Cl)S(=O)(=O)c1ccccc1,n,40µM,x,n,x,n
O=C1COc2ccc(C(=O)COC(=O)/C=C/c3ccco3)cc2N1,n,13µM,n,x,n,x
Cc1ccc(C)c(Cn2cnc3ccccc3c2=O)c1,x,n,n,x,x,x
Cc1nc(SCC(=O)Nc2ccccc2Cl)cc(-c2ccccc2)n1,x,n,n,x,x,x
CCOCCCN(Cc1cc2cc(C)cc(C)c2[nH]c1=O)C(=O)N(CC)CC,n,n,n,n,n,n
Cc1ccccc1NC(=S)Nc1cccc2cnccc12,n,u,n,n,n,x
CCc1nn2c(-c3ccccc3OC)ccnc2c1-c1ccccc1,x,n,n,x,x,x
CC(C)c1ccc(OCC(=O)N(Cc2cccs2)C2CCS(=O)(=O)C2)cc1 (stereo not drawn),x,n,n,x,x,x
c1ccc2c(c1)Cn1nnnc1-2,n,n,n,n,n,n
Cc1ccc(-c2ccc(CCC(=O)O)n2-c2ccc(O)cc2)cc1,n,25.1µM,n,n,n,n
CCOc1ccccc1-c1noc(CSc2nnc(-c3ccccc3)n2-c2ccc(F)cc2)n1,x,n,n,x,x,x
N[C@@H](Cc1nn[nH]n1)C(=O)O,x,x,x,x,x,n
CCc1ccc(S(=O)(=O)Nc2ccc3[nH]c(=O)sc3c2)cc1,x,n,n,x,x,x
CC(=O)c1cccc(NC(=O)Cn2c(=O)c(CNc3ccc(C)cc3)cc3cc4c(cc32)OCCO4)c1,x,n,n,x,x,x
N#Cc1ccccc1NCc1ccccc1,n,n,n,n,n,n
O=C(CSc1ccccn1)Nc1ccc(NC(=O)CSc2ccccn2)cc1,n,x,n,n,u,n
N#Cc1c(/N=C/c2c(O)n(Cc3ccco3)c(=O)[nH]c2=O)sc2c1CCCC2,n,89.1µM,u,n,n,n
Cc1cc(C(=O)NNC(=O)c2ccc(Cl)c(S(N)(=O)=O)c2)c(C)o1,n,x,n,x,n,x
CCCOC(=O)C1[C@H]2C(=O)N(Cc3ccco3)C[C@]23C=C[C@H]1O3 (stereo partly drawn),n,25µM,n,n,n,n
CCn1c(-c2csc3c2CCCC3)n[nH]c1=S,n,n,u,u,n,n
COc1ccc(NC(=O)CSc2sc3c(O)cc(=O)[nH]c3c2C#N)c(OC)c1,n,n,n,n,n,n
COc1ccc(OC)c(S(=O)(=O)NCC(c2cccs2)S(=O)(=O)c2ccc(F)cc2)c1 (stereo not drawn),x,0.32µM,n,x,x,x
COc1ccc(Br)c2c1-c1nc(NC(=O)c3ccc(F)cc3)sc1C2,x,n,n,x,x,x
CCCC(=O)NC(c1ccc(Cl)cc1Cl)c1ccc2cccnc2c1O (stereo not drawn),u,n,n,n,n,n
